Sampled rows, rich in hits. Any-hit rate of the full collection: about 6.2%.
NTR1 ag = agonists of human neurotensin receptor NTR1 | 330,000 compounds, 0.17% hits | activation, % at 20 µM | NTR1-U2OS beta-arrestin-GFP spot imaging, agonist mode | P30989;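 active = activation at or above 40% of the spot to cytoplasm intensity ratio, with at least 20 cells analyzed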
AI-2 QS mod = modulators of Vibrio harveyi AI-2 quorum sensing system | activity change, % at 7.5 µM | 300,000 compounds, 0.4% hits | Vibrio harveyi JMH597 AI-2 luminescence/OD600 ratio, 9 h; stronger effect = lower value; strain lacks LuxN and CqsS sensors; 0 = neutral-control median | AID 2094; in the data active = activity change below about -75%, passing the limit was not always enough;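 note: luminescence divided by OD600 gain over 9 h not by final OD600 alone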
AHR activator = activators of human aryl hydrocarbon receptor; activation, % at 5 µM; P35869; 320,000 compounds, 2.5% hits; AHR-responsive luciferase reporter cells, luminescence; in the data active = activation above about 47%
GRIN3A LBD mod = NR3A (human) ligand-binding domain modulation. NR3A LBD differential scanning fluorimetry, Tm shift; 0% = protein alone, 100% = glycine-bound protein. AID 1259313. Tm shift relative to glycine control, % at 25 µM. 340,000 compounds, 2.5% hits;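 active = melting temperature shift of at least 10% of the positive control shift, at one fixed dose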
SUMO Mot1 rescue = blocks SUMOylation pathway, rescuing yeast Mot1-301 growth | S. cerevisiae Mot1-301 growth rescue, ATP luminescence, 38.5C; percent above DMSO median, 100 means doubled | growth rescue, % at 18.8 µM | 320,000 compounds, 1% hits | AID 2716;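 active = every valid replicate shows activation above 250% relative to neutral control wells; inactive = the rest, any valid replicate at or below 250%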
Cardio protect = modulators protecting cardiomyocytes from myocardial damage | 360,000 compounds, 0.63% hits | protection from H2O2 cell death, % at 20 µM | H9c2 cardiomyocytes, H2O2 injury protection, ATPLite, 2 h;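 active = compounds giving at least 50% protection of heart cells from peroxide-induced death in the single-dose screen, raw or plate-pattern-corrected value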
A number is an active result; – = inactive; · = no result shown.

SMILES	NTR1 ag	AI-2 QS mod	AHR activator	GRIN3A LBD mod	SUMO Mot1 rescue	Cardio protect
COc1ccc(Nc2ncnc3ccc(C)cc23)cc1	–	–	55	–	–	–
Cc1nn2c(-c3ccc(F)cc3)ccnc2c1Cl	–	–	58	–	–	–
COc1ccc(CNC(=O)CCN2C(=O)c3ccccc3C2=O)cc1OC	–	–	–	–	–	–
CCNC(=O)C1(C)CCCN(Cc2cc3ccccc3o2)C1 (stereo unspecified)	·	·	·	·	·	–
O=C1c2ccc(Cl)cc2S(=O)(=O)c2cccc(C(=O)N3CCN(c4ncc(Br)cn4)CC3)c21	–	·	–	–	–	–
c1ccc(-c2nc(NCCCn3ccnc3)c3oc4ccccc4c3n2)cc1	–	–	82.3	–	–	–
C/C(=N\NC(=O)c1cc(O)ccc1O)c1cccc(NC(=O)c2ccc(Cl)cc2)c1	–	–	–	–	–	–
C/C(=N\NC(=O)CSCc1ccc([N+](=O)[O-])cc1)c1ccccc1O	–	–	–	–	–	63.1
Cc1cc(NC(=O)COc2nnc(-c3ccccc3)c3ccccc23)no1	–	·	–	–	–	48
Cc1noc(C)c1C(=O)Nc1nc(-c2cccs2)cs1	–	·	63.2	–	–	–
COc1ccccc1C(=O)NC(=O)COC(=O)Cn1cnc2c1c(=O)n(C)c(=O)n2C	–	–	–	–	–	–
O=C(NC(=S)Nc1nc2ccccc2s1)c1cccs1	–	–	72	27	–	–
c1ccc2c(c1)nc(Nc1ccc3c(c1)OCO3)c1nnnn12	–	–	120	–	–	56
CSCCC(NC(=O)c1ccc(Cl)c([N+](=O)[O-])c1)C(=O)N1CCN(C/C=C/c2ccccc2)CC1 (stereo unspecified)	–	–	–	–	–	–
C=CCc1cccc(/C=N/NC(=O)C(C)Nc2cccc(C)c2)c1O (stereo unspecified)	–	–	–	–	–	–
C[C@@H]1CN([C@@H](C)CO)C(=O)c2cc(NC(=O)CCC(F)(F)F)ccc2O[C@H]1CN(C)Cc1ccc(Cl)c(Cl)c1	–	·	–	–	–	–
Cc1ccc2cc(C#N)c(N3CCCN(S(=O)(=O)c4ccccc4)CC3)nc2c1C	–	–	–	11	–	–
COc1cc(C(=O)NC(=S)Nc2ccc3[nH]c(=O)[nH]c3c2)cc(OC)c1OC	–	–	–	–	–	–
O=C(N/N=C1\CC2CC=CC12)c1ccc(Br)cc1 (stereo unspecified)	–	–	–	–	–	–
COc1cc2c(cc1NC(=O)Cn1cnc3c1c(=O)n(C)c(=O)n3C)oc1ccccc12	·	–	·	·	·	·
COc1ccc(-c2nnn(Cc3ccccc3)n2)cc1OC	–	–	–	–	–	–
O=C(/C=C/c1ccccc1)Nc1ccc(S(=O)(=O)N2CCOCC2)cc1	–	–	–	31	–	–
CCOC(=O)C(N)CSC1CC(=O)N(CCc2ccccc2)C1=O (stereo unspecified)	–	–	–	–	–	–
O=C(/C=C/[C@H]1O[C@@H](n2cnc3c(NC(=O)c4ccccc4)ncnc32)[C@H](O)[C@@H]1O)N[C@@H](CO)Cc1c[nH]c2ccccc12	·	·	·	·	·	–
CCCCCCCCCc1nc2sc3c(c2c(=O)n1NC(=O)c1ccc([N+](=O)[O-])cc1)CC(C)(C)OC3	–	–	–	24	–	–
SMILES	NTR1 ag	AI-2 QS mod	AHR activator	GRIN3A LBD mod	SUMO Mot1 rescue	Cardio protect
CC1(C(=O)Nc2ccc(Cl)c(C(F)(F)F)c2)Cc2c(-c3ccc4c(c3)OCO4)ccnc2O1 (stereo unspecified)	·	·	·	·	·	–
CCOC(=O)/C(=N\Nc1ccc(Cl)cc1)c1csc(Nc2ccccc2)n1	–	–	–	27	–	–
O=C(NC1CC2CCCC(C1)N2C(=O)Nc1ccc(Cl)c(C(F)(F)F)c1)C1CC1 (stereo unspecified)	–	–	–	–	–	–
CCOC(=O)c1c(C2COc3ccccc3O2)csc1N (stereo unspecified)	–	–	–	–	–	–
Fc1cccc(Nc2nc3ccccc3n3nnnc23)c1	–	–	–	–	–	–
C=CCOC(=O)Nc1c(C(=O)OC)[nH]c2ccccc12	–	·	57	–	–	–
O=C(c1cc(COc2cccc(C(F)(F)F)c2)on1)N1CCCC1	·	·	·	·	·	–
COc1ccc(-n2c(N)c(-c3nc4ccccc4n3C)sc2=S)cc1	–	–	–	–	–	–
COC(=O)[C@H](CC(C)C)NC(=O)c1cc2c(cn1)[nH]c1ccccc12	–	–	–	–	–	–
CC(=O)Nc1ccc(-c2csc(Nc3ccc(S(N)(=O)=O)cc3)n2)cc1	–	–	–	–	–	–
COc1ccc(OC)c(NC(=O)CN(c2ccc(C)cc2)S(=O)(=O)c2c(C)noc2C)c1	–	–	–	–	–	–
CC(=O)N/C(=N/c1nc(C)cc(C)n1)Nc1ccc(NC(C)=O)cc1	–	–	–	–	–	–
CCN(CC(=O)Nc1ccc(OC)cc1)C(=O)CSCC(=O)Nc1cc(C)on1	–	·	–	–	–	–
CC(C)(C)C(=O)N(Cc1ccc(Cl)cc1)c1cnccn1	–	–	–	–	–	–
N#Cc1ccc(C(=O)CSc2n[nH]c(=O)n2Cc2ccco2)cc1	–	–	–	–	–	–
COc1ccc(C(=O)N/N=C/c2sc3ccccc3c2O)cc1	·	-92	–	–	–	–
C[C@@]12C(=O)OC(=O)[C@]1(C)C1CCC2O1	–	·	–	–	–	67.0
O=C(COc1ccccc1[N+](=O)[O-])Nc1ccccc1N1CCCCC1	–	–	–	–	–	–
C/C(=N\NC(=O)c1ccccc1O)c1cccc(NC(=O)c2ccccc2)c1	–	–	53	–	–	–
COc1cc2c(cc1NC(=O)CSc1nc3cc(Cl)ccc3s1)oc1ccccc12	–	–	–	32	–	–
CCCNc1nc(Nc2ccc(C)c(Cl)c2)c2cnn(C)c2n1	–	–	64	–	–	–
CC(NC(=O)c1cc(F)c(F)cc1Cl)C1CC2CCC1C2 (stereo unspecified)	–	–	–	–	–	–
COc1ccc(-n2nc3ccc(N)cc3n2)cc1Cl	–	·	–	–	–	–
COc1ccc2cc(C(=O)N/N=C/c3sc4ccccc4c3O)ccc2c1	–	–	–	12	–	–
Cc1ccc(/C=N/Nc2ccccn2)s1	–	–	48.5	–	–	–
O=C(CN1CCOCC1)Nc1c2c(nc3ccccc13)N(Cc1ccccc1)CC2	–	–	55.1	–	–	–
CN(C)C(=O)NC(NC(=S)Nc1ccccc1)C(Cl)(Cl)Cl (stereo unspecified)	–	–	–	–	–	–
O=C(NNC(=O)c1ccccc1OCc1ccccc1)c1ccccc1F	–	–	53.3	10.3	–	–
C[C@H](CO)N1C[C@H](C)[C@@H](CN(C)Cc2ccncc2)Oc2c(cccc2N(C)C)C1=O	–	·	–	–	–	–

Bioassay records as filed in PubChem BioAssay.
